Source: the supplement of paper PMC8047044

The compounds below were run on Neuro-2a (assay: neurite formation score, plate-normalized to DMSO control mean 5.04 (score (0-8 scale)); higher = more or longer neurites). Conditions: 0.1 µM.
Protocol: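 Neuro-2a mouse neuroblastoma cells in PLL-coated 96-well plates were pre-treated for 1 h in DMEM(+) with each kinase inhibitor at 0.1 µM, then switched to serum-free DMEM(-) with inhibitor to induce neurite outgrowth and fixed about 2-3 h later. Three blinded observers scored neurite formation from 0 (no neurites) to 8 (long neurites on almost all cells).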

Compound	neurite formation score
COc1ccc2c(c[n+](C)c3c4cc5c(cc4ccc23)OCO5)c1OC [Chelerythrine Chloride]	4.04
N#CC(C#N)=Cc1ccc(O)c(O)c1	5.38
COC[C@H]1OC(=O)c2coc3c2[C@@]1(C)C1=C(C3=O)[C@@H]2CCC(=O)[C@@]2(C)C[C@H]1OC(C)=O [Wortmannin]	4.58
CC(C)(C)c1cc(C=C(C#N)C#N)cc(C(C)(C)C)c1O [Tyrphostin 9]	4.92
O=c1[nH]c2ccccc2n1C1CCN(Cc2ccc(-c3[nH]c4cc5ncnc5cc4nc3-c3ccccc3)cc2)CC1 [AKT inhibitor VIII]	3.38
Cn1cc(C2=C(c3cn(C4CCN(Cc5ccccn5)CC4)c4ccccc34)C(=O)NC2=O)c2ccccc21	2.38
Cc1ccccc1-n1c(Cn2cnc3c(N)ncnc32)nc2cccc(C)c2c1=O	4.75
CCN1CCN(C(=O)Cc2ccc(Nc3ncc(F)c(Nc4ccc(C(=O)Nc5ccccc5Cl)cc4)n3)cc2)CC1 [Aurora A Inhibitor I]	4.92
COc1ccc(N(C(=O)Oc2c(C)cccc2C)c2ccnc(Nc3ccc(N4CCN(C)CC4)cc3)n2)c(OC)c1	5.08
O=c1[nH]c2ccc(Cl)cc2c(N[C@@H]2CN3CCC2CC3)c1-c1nc2ccccc2[nH]1	4.92
CC(C)(C)c1cc(C=C(C#N)C#N)cc(Br)c1O	5.04
COc1cc([C@@H]2c3cc4c(cc3[C@H](O)[C@H]3COC(=O)[C@@H]23)OCO4)cc(OC)c1OC	2.38
